# Results taken from PubChem BioAssay (NCATS).
# Results filed as inconclusive are left out. Calls of active or inactive are those of the source. Unless noted, calls follow the shape of the dose curve; as a rule, active = well fitted curve in the direction sought with a large enough effect; inconclusive = small, poorly fitted or top-dose-only effect, or another doubt; inactive = no such curve, though single readings can be large; an effect the other way counts as inactive or inconclusive.
# Assays:
# [1] = Quantitative High-Throughput drug screen in 47 multiple myeloma cell lines against the NCATS MIPE library collection: KMS11_JCRBsus cell viability assay (AID 1919873); also: nearly all actives have a fitted effect of over 50% in size; also: potency is read from the fitted curve at half-maximal effect
# Method in brief: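 MIPE 4.0 approved/investigational drugs; 500 cells/well; 48 h 37 °C humidified 5% CO2; CTG luminescence readout; DMSO = 100%, media = 0% viability.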
# [2] = qHTS drug screen for cell cycle checkpoint inhibitors in PARPi-resistant BRCA-mutant ovarian cancer cell lines. (AID 1963452; calls by dose curve); conditions: PEO1/OlaR viability, CellTiter-Glo luminescence, 96 h, stronger effect = lower value
# Method in brief: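 PEO1, PEO4 and PEO1/OlaR ovarian cancer cells, 600 per well, exposed 96 h at 37C to a dilution series. Viability read by CellTiter-Glo luminescence, normalized to DMSO and empty wells; activity summarized as Z-AUC.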
# 7G8 = experiment: qHTS profiling for inhibitors of Plasmodium falciparum proliferation (AID 504749); also: nearly all actives have a fitted effect of over 60% in size; also: potency is read from the fitted curve at half-maximal effect;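 as to activity, negative = inhibition: 0% = DMSO vehicle and full inhibition = artemisinin control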; conditions: P. falciparum in erythrocytes, SYBR Green DNA, 72 h; series mostly up to 28.7 µM
# Method in brief: (§1)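 Parasite proliferation within erythrocytes, 72 h exposure. Endpoint: SYBR Green I fluorescence after overnight lysis at room temperature. Controls: 0.29 uM artemisinin, DMSO.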
# [3] = KB-8-5-11 P-gp reporter qHTS against the NCATS DSHEA and TCM libraries (AID 1919977); also: 0% is about no effect
# Method in brief: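 Viability of drug-resistant KB-8-5-11 cells is measured by CellTiter-Glo luminescence following roughly 72 h treatment at 37C. Substances were titrated, with bortezomib as intraplate control.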
# [4] = qHTS profiling for inhibitors of Plasmodium falciparum proliferation (AID 504749); also: nearly all actives have a fitted effect of over 60% in size; also: potency is read from the fitted curve at half-maximal effect;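 as to activity, negative = inhibition: 0% = DMSO vehicle and full inhibition = artemisinin control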; conditions: P. falciparum in erythrocytes, SYBR Green DNA, 72 h, at 28.7 µM (top of the series)
# Method in brief: as §1
# 3D7 = experiment: as above; conditions: P. falciparum in erythrocytes, SYBR Green DNA, 72 h; series mostly up to 28.7 µM
# Method in brief: as §1
# AA1029 = experiment: as above; conditions: P. falciparum in erythrocytes, SYBR Green DNA, 72 h; series mostly up to 28.7 µM
# Method in brief: as §1
# AS120 = experiment: as above; conditions: P. falciparum in erythrocytes, SYBR Green DNA, 72 h; series mostly up to 28.7 µM
# Method in brief: as §1
# ATS189 = experiment: as above; conditions: P. falciparum in erythrocytes, SYBR Green DNA, 72 h; series mostly up to 28.7 µM
# Method in brief: as §1
# ATS95 = experiment: as above; conditions: P. falciparum in erythrocytes, SYBR Green DNA, 72 h; series mostly up to 28.7 µM
# Method in brief: as §1
# C2A = experiment: as above; conditions: P. falciparum in erythrocytes, SYBR Green DNA, 72 h; series mostly up to 28.7 µM
# Method in brief: as §1
# [5] = qHTS for identification of novel therapeutic agents for treatment of microphthalmiaassociated transcription factor (MiT) renal cell carcinoma (RCC) (AID 1963991); conditions: CellTiter-Glo, 48 h, stronger effect = lower value;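 also: curves scaled with 100% = DMSO viability and 0% = empty wells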
# Method in brief: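 UOK109/UOK124/UOK145 (TFE3 fusions, three partners); 500 cells/well; MIPE v4.0, 1912 cpds, 11 conc.; 48 h, 37 C; CellTiter-Glo, 15 min RT; lum. Norm.: DMSO 100%, empty 0%.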
# [6] = molecular target: Cytochrome P450 2D6 (Homo sapiens) (UniProt P10635); experiment: qHTS for inhibitors of CYP2D6 against the NCATS DSHEA and TCM libraries (AID 1919972); conditions: CYP2D6 enzymatic inhibition, luminescence qHTS; also: potency is read from the fitted curve at half-maximal effect
# Sequence of Cytochrome P450 2D6 (Homo sapiens) (P10635 whole entry, looked up): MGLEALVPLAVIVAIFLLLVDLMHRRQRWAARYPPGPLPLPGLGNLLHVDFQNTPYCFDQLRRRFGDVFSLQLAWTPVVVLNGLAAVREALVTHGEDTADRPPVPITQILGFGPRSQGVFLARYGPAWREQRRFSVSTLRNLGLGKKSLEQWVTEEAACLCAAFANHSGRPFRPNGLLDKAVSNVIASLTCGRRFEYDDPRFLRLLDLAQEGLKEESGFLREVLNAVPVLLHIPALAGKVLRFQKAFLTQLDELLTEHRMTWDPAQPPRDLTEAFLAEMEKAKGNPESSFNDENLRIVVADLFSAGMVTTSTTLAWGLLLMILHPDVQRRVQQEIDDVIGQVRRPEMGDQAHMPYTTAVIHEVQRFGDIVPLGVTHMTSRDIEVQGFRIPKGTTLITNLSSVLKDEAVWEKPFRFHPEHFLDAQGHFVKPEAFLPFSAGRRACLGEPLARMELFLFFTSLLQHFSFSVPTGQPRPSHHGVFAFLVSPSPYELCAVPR
# Method in brief: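 Luminescent P450-Glo read-out of CYP2D6 turnover of a luciferin substrate after NADPH-driven reaction of 30-45 min at room temperature. Compounds were first preincubated 15 min with enzyme at titrated concentrations; quinidine was the intraplate control.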
# [7] = molecular target: Cytochrome P450 2C19 (Homo sapiens) (UniProt P33261); experiment: qHTS for inhibitors of CYP2C19 against the NCATS DSHEA and TCM libraries (AID 1919974); conditions: CYP2C19 enzyme inhibition, luminescence qHTS;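 also: luminescence from luciferin released by CYP2C19 oxidation of a pro-luciferin substrate; potency is read from the fitted curve at half-maximal effect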
# Sequence of Cytochrome P450 2C19 (Homo sapiens) (P33261 whole entry, looked up): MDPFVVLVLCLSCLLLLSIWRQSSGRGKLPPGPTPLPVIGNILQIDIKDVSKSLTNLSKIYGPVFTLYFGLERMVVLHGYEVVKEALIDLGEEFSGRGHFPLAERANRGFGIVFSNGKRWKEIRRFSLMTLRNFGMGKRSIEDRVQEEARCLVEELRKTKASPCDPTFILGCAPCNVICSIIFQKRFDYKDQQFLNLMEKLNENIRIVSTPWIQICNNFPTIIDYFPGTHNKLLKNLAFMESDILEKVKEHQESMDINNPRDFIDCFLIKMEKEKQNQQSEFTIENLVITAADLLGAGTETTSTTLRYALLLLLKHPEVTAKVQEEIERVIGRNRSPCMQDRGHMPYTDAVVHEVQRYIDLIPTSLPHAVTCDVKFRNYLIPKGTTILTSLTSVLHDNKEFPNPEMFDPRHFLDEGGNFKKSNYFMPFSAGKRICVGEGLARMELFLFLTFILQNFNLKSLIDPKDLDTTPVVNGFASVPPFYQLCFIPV
# Method in brief: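 Luminescent P450-Glo format: compounds preincubated 15 min with enzyme and luciferin substrate, reaction run 30-45 min after NADPH regeneration solution. Intraplate controls: ketoconazole for CYP3A4 and CYP2C19, sulfaphenazole for CYP2C9.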
# [8] = KB-3-1 P-gp reporter qHTS against the NCATS DSHEA and TCM libraries (AID 1919975); also: 0% is about no effect
# Method in brief: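 Cell viability qHTS: 500 KB-3-1 cells/well, substances in titration, ~72 h, 37C; luminescent CellTiter-Glo read.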
# [9] = molecular target: Cytochrome P450 1A2 (Homo sapiens) (UniProt P05177); experiment: qHTS for inhibitors of CYPIA2 against the NCATS DSHEA and TCM libraries (AID 1919976); conditions: recombinant CYP1A2 enzyme activity, luminescence; also: potency is read from the fitted curve at half-maximal effect
# Sequence of Cytochrome P450 1A2 (Homo sapiens) (P05177 whole entry, looked up): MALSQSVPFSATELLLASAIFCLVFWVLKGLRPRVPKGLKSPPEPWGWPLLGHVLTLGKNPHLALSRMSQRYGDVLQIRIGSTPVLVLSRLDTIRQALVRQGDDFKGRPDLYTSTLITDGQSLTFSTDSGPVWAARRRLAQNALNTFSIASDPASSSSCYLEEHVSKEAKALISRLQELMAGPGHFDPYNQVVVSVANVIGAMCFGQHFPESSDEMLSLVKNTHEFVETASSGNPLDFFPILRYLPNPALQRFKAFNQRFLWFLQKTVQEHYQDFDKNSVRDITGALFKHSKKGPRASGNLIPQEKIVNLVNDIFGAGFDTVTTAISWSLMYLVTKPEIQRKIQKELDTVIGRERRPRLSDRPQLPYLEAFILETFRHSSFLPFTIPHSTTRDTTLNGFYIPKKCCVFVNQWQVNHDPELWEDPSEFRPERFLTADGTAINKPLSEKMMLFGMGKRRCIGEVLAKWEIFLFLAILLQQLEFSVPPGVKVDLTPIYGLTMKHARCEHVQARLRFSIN
# Method in brief: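 Human CYP1A2 with pro-luciferin substrate (typically 100 mM KPO4), 15 min preincubation with compound, then 1x NADPH regeneration for 30-45 min at room temperature in the dark. Luciferin quantified by luciferase luminescence; furafylline intraplate control.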
# [10] = qHTS Counterscreen for compound interference against the NCATS DSHEA and TCM libraries (AID 1919978); conditions: firefly luciferase detection reagent interference, luminescence;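 also: compounds preincubated with 1 µM D-luciferin or buffer before detection reagent; % of control where 0% means no effect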
# Method in brief: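 Interference check: test samples were incubated with D-luciferin (final 1 uM) or buffer only for 15 min, room temperature, in a qHTS titration up to 39.8 uM, then developed with detection reagent and read by luminescence.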
# [11] = Dual reporter qHTS for agonist of Pregnane X Receptor (hPXR) against the NCATS DSHEA and TCM libraries: Fluorescence readout (AID 1920058); also: 0% is about no effect
# Method in brief: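 hPXR-Luc HepG2 cells, 2000/well in charcoal-stripped serum, attached 5 h, dosed for ~24 h at 37 °C. Fluorescence read is CellTiter-Fluor viability (Ex/Em 405/540 nm); rifampicin positive, tetraoctyl ammonium bromide (92 µM) cytotoxicity controls.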
# [12] = molecular target: Nuclear receptor subfamily 1 group I member 2 (Homo sapiens) (UniProt O75469); experiment: Dual reporter qHTS for antagonist of Pregnane X Receptor (hPXR) against the NCATS DSHEA and TCM libraries: Luminescence Readout (AID 1920060);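 also: HepG2 cells carrying hPXR luciferase reporter stimulated with rifampicin at 2 µM; 0% is about no effect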
# Sequence of Nuclear receptor subfamily 1 group I member 2 (Homo sapiens) (O75469 whole entry, looked up): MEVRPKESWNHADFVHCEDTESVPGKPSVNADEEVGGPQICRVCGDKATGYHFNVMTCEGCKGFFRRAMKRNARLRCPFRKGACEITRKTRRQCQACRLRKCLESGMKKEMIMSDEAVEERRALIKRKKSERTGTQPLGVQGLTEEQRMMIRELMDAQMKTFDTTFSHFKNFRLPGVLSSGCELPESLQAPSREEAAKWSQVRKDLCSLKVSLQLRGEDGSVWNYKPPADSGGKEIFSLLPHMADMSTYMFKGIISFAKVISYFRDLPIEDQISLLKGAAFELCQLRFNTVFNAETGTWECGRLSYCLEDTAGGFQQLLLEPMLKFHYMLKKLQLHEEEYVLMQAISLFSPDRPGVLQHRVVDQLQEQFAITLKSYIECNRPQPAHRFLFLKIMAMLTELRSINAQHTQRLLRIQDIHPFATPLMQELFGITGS
# Method in brief: (§2)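 HepG2 hPXR-Luc, 2000 cells/well, charcoal-stripped FBS medium; 5 h attach; RIF 2 uM final; 24 h 37C/5% CO2; CellTiter-Fluor 1 h, fluor 405/540; ONE-Glo 30 min RT, lum.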
# [13] = Dual reporter qHTS for antagonist of Pregnane X Receptor (hPXR) against the NCATS DSHEA and TCM libraries: Fluorescence Readout (AID 1920061); also: 0% is about no effect
# Method in brief: as §2
# [14] = measured here: PEO1 parental Z-AUC
smiles,measurement,setting,value
CNC(=O)c1ccc(N2C(=S)N(c3ccc(C#N)c(C(F)(F)F)c3)C(=O)C23CCC3)cc1F,Potency,[1],inactive
same,Z-AUC,[2],1.87 (inactive)
same,Z-AUC,[2]; [14],1.38
same,Z-AUC,[2]; measured here: PEO4 Z-AUC,1.39
N[C@@H](Cc1ccc(N(CCCl)CCCl)cc1)C(=O)O,Potency,[1],23.5 µM (active)
same,Z-AUC,[2],-0.14 (inactive)
same,Z-AUC,[2]; [14],-0.257
same,Z-AUC,[2]; measured here: PEO4 Z-AUC,-0.0487
same,Potency,7G8,11.2 µM (active)
O=c1c(O)c(-c2ccc(O)c(O)c2)oc2cc(O)cc(O)c12,outcome,[3],inactive
C[C@]12CCC(=O)C(O)=C1CC[C@@H]1[C@@H]2CC[C@]2(C)C(=O)CC[C@@H]12,Z-AUC,[2],0.873 (inactive)
same,Z-AUC,[2]; [14],1.02
same,Z-AUC,[2]; measured here: PEO4 Z-AUC,1.06
Cc1sc2c(c1C)C(c1ccc(Cl)cc1)=N[C@@H](CC(=O)OC(C)(C)C)c1nnc(C)n1-2,Potency,[1],0.059 µM (active)
same,Z-AUC,[2],-0.873 (inactive)
same,Z-AUC,[2]; [14],-0.421
same,Z-AUC,[2]; measured here: PEO4 Z-AUC,-0.731
CN(C)CCc1ccc(O)cc1,Potency,[1],inactive
same,"activity, negative = inhibition",[4]; parasite line A,-8.4% (inactive)
same,"activity, negative = inhibition",[4]; parasite line B,2.47% (inactive)
same,Potency,3D7,inactive
same,Potency,7G8,inactive
same,Potency,AA1029,inactive
same,Potency,AS120,inactive
same,Potency,ATS189,inactive
same,Potency,ATS95,inactive
same,Potency,C2A,inactive
O=C1CC[C@@]2(O)[C@H]3Cc4ccc(O)c5c4[C@@]2(CCN3CC2CC2)[C@H]1O5,Potency,[1],inactive
same,Z-AUC,[2],-0.771 (inactive)
same,Z-AUC,[2]; [14],-0.291
same,Z-AUC,[2]; measured here: PEO4 Z-AUC,-0.633
same,z-score,"[5]; TFE3-RCC UOK109 viability, measured here: UOK109 Z-AUC",0.814
same,z-score,"[5]; TFE3-RCC viability, measured here: UOK124 Z-AUC",0.454
same,z-score,"[5]; TFE3-RCC viability, measured here: UOK145 Z-AUC",1.09
C=C(C)[C@H]1Cc2c(ccc3c2O[C@@H]2COc4cc(OC)c(OC)cc4[C@@H]2C3=O)O1,Potency,[1],0.332 µM (active)
same,Z-AUC,[2],-1.61 (inactive)
same,Z-AUC,[2]; [14],-2.63
same,Z-AUC,[2]; measured here: PEO4 Z-AUC,-1.87
same,"activity, negative = inhibition",[4]; parasite line A,-0.828% (inactive)
same,"activity, negative = inhibition",[4]; parasite line B,-4.67% (inactive)
same,Potency,3D7,inactive
same,Potency,7G8,10 µM (active)
same,Potency,AA1029,inactive
same,Potency,AS120,inactive
same,Potency,ATS189,inactive
same,Potency,ATS95,inactive
same,Potency,C2A,inactive
COC[C@@H](NC(C)=O)C(=O)NCc1ccccc1,Potency,[1],inactive
same,Z-AUC,[2],-0.757 (inactive)
same,Z-AUC,[2]; [14],0.116
same,Z-AUC,[2]; measured here: PEO4 Z-AUC,-0.684
CC(C)=CCOc1c2occc2cc2ccc(=O)oc12,Potency,[6],1.78 µM (active)
same,Potency,[7],12.6 µM (active)
same,outcome,[8],inactive
same,Potency,[9],1.26 µM (active)
same,outcome,[3],inactive
same,max response,[10],2.08% (inactive)
same,outcome,[11],inactive
same,outcome,[12],inactive
same,outcome,[13],inactive
CN1CCN(C(=O)O[C@H]2c3nccnc3C(=O)N2c2ccc(Cl)cn2)CC1,Potency,[1],inactive
same,"activity, negative = inhibition",[4]; parasite line A,-9.31% (inactive)
same,"activity, negative = inhibition",[4]; parasite line B,-0.974% (inactive)
same,Potency,3D7,inactive
same,Potency,7G8,inactive
same,Potency,AA1029,inactive
same,Potency,AS120,inactive
same,Potency,ATS189,inactive
same,Potency,ATS95,inactive
same,Potency,C2A,inactive
CN(C)[C@@H]1C(=O)C(C(N)=O)=C(O)[C@@]2(O)C(=O)C3=C(O)c4c(O)cccc4[C@@](C)(O)[C@H]3C[C@@H]12,Potency,[1],inactive
same,Z-AUC,[2],1.23 (inactive)
same,Z-AUC,[2]; [14],0.408
same,Z-AUC,[2]; measured here: PEO4 Z-AUC,1.42
N[C@@H]1C[C@H]1c1ccccc1,Z-AUC,[2],0.628 (inactive)
same,Z-AUC,[2]; [14],1.13
same,Z-AUC,[2]; measured here: PEO4 Z-AUC,0.895
COC1(CS(=O)c2ccccc2)CCN(CCc2c[nH]c3ccc(F)cc23)CC1 (stereo not given),Z-AUC,[2],0.788 (inactive)
same,Z-AUC,[2]; [14],0.436
same,Z-AUC,[2]; measured here: PEO4 Z-AUC,0.362
